# Experimental data taken from publication PMC7819943, “Rice protein-binding microarrays: a tool to detect cis-acting elements near promoter regions in rice”.
# Whole data set: some 68,000 sequences, median “fluorescence intensity (a.u.)” near 9,100, cut for the highest 2% near 16,000. What follows is part of a selection rich in the highest values, with near analogues and random picks from the rest.
# Biological target: OsWRKY34 (Oryza sativa, UniProt Q0JBA9 1-250)
# Assay: protein-binding microarray (RPBM); PBS, 2% BSA, 51.3 ng/ul salmon testes DNA, 50 uM zinc acetate, 200 nM TF, 25 C, 1 h; high values mean tight binding
# Details: protein: recombinant; tags: N-terminal polyhistidine and DsRed monomer fusion (pET32a); label: CyDye5-dUTP incorporated in the synthesized complementary strand; 3' TTTTT single-stranded linker to array surface; dsDNA, one strand shown
# Outline: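 Polyhistidine-tagged DsRed fusions of transcription factors, joined at the N-terminus, were expressed in E. coli BL21-CodonPlus and isolated on Ni–NTA. They were incubated at 200 nM for 1 h at 25 °C on a custom Agilent array, double-stranded and BSA-blocked, in PBS with 2% BSA, salmon testes DNA and 50 µM zinc acetate. The binding signal is per-feature fluorescence intensity (arbitrary units) read on an Axon 4000B scanner after washing.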
# OsWRKY34, sequence (Q0JBA9 entry or part of it): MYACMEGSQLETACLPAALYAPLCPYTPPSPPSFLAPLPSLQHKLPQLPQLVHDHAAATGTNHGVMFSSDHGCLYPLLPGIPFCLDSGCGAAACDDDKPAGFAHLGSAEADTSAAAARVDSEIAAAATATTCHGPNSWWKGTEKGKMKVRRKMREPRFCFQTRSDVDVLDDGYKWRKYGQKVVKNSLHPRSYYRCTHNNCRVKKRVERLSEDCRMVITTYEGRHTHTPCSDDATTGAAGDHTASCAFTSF
row,Sequence,binding signal
1,GCTGCACAGCTAGTCAACACAAGCTAGTCAAACCGTTGACCGGAGTCACCTAGTGCAG,19200 fluorescence intensity (a.u.)
2,TTGAAGTTTTTGGCAGGGGTTAGTTTCGAAATAAGTTTTCCGGAGTCACCTAGTGCAG,8480 fluorescence intensity (a.u.)
3,CCTGTTTTTTGTTTTTGGTGGTGGTTCCGTCTCGGTTAATCGGAGTCACCTAGTGCAG,9840 fluorescence intensity (a.u.)
4,CTTTCTTGCAATTTTGGTCTTCTTTCCTTTTGATTTGGTTCGGAGTCACCTAGTGCAG,9200 fluorescence intensity (a.u.)
5,GACATATTTTTTTCTCCTCTCTTTTTTCATTTGTTTTTTTCGGAGTCACCTAGTGCAG,11600 fluorescence intensity (a.u.)
6,CTAATACGTGGGTCTCACTATTGTCTTCTTGTTTGACTGACGGAGTCACCTAGTGCAG,10700 fluorescence intensity (a.u.)
7,TCGTTAACTTTTTAATAAACGTTTGACCTTTCGTCTTATTCGGAGTCACCTAGTGCAG,10200 fluorescence intensity (a.u.)
8,ATGGTCAAACATGTGCTAAAAAGTCAACGGTGTCAAACATCGGAGTCACCTAGTGCAG,17700 fluorescence intensity (a.u.)
9,CAAACATGTGCTAAAAAGTCAACGGTGTCAACCATTTTGACGGAGTCACCTAGTGCAG,11600 fluorescence intensity (a.u.)
10,GTATTTTAATGTATGACATTGTTGACTTTTTGATTAACGTCGGAGTCACCTAGTGCAG,13000 fluorescence intensity (a.u.)
11,GACTTTTTTAAACATATTTGACCGTTCGTTTTATTCAAAACGGAGTCACCTAGTGCAG,8190 fluorescence intensity (a.u.)
12,AACAGGAGGAGGAGGAGGAGGAGGAGGAGGAGAGGTGGGGCGGAGTCACCTAGTGCAG,9280 fluorescence intensity (a.u.)
13,AAGAATTTTGCTTTGGTTCAACCTTTTTTCTCTTCTTTCTCGGAGTCACCTAGTGCAG,11300 fluorescence intensity (a.u.)
14,GAGGTGGTGGTGGTGGTGGTGGATGGCGCCCTGCTTTGACCGGAGTCACCTAGTGCAG,23500 fluorescence intensity (a.u.)
15,TCGGTGGGTGCCGGGCGGAGCGGTTTTTGAGGGAGGGGTCCGGAGTCACCTAGTGCAG,17600 fluorescence intensity (a.u.)
16,CATCGCCCACGCCAATGTCGTCGCCGACGTCTCGCTGCCGCGGAGTCACCTAGTGCAG,8820 fluorescence intensity (a.u.)
17,CAATCCGGACCATATAAGTGTTTTCCTTTTTTAATTCTTTCGGAGTCACCTAGTGCAG,11300 fluorescence intensity (a.u.)
18,GCGGATGGAATGGCAAGGGAGGAAACTGGTGGGGTGGGAGCGGAGTCACCTAGTGCAG,8960 fluorescence intensity (a.u.)
19,AATGTTTGACGCCGTTGACTTTTTAGCACATGTTGACCGTCGGAGTCACCTAGTGCAG,42200 fluorescence intensity (a.u.)
20,CTCGCCGCGTGCTCCTTTACTGCTCTCTGCTCGCGCAGGACGGAGTCACCTAGTGCAG,9230 fluorescence intensity (a.u.)
21,TCTTGTGTACGTTGTGTGTTGTCATTGTGTGTCTGTCTTACGGAGTCACCTAGTGCAG,17200 fluorescence intensity (a.u.)
22,GCACACATACACATACTGACAATGATGAGTTGATGACACACGGAGTCACCTAGTGCAG,8500 fluorescence intensity (a.u.)
23,AGATATACCGTTGTTGCATTTCACCTTAAAATATTTCCAACGGAGTCACCTAGTGCAG,8550 fluorescence intensity (a.u.)

row,Sequence,binding signal
1,TTCTCCACGGCAAACCACCACCGGCGTCACCAGCCCACCACGGAGTCACCTAGTGCAG,8110 fluorescence intensity (a.u.)
2,GTGGAGTGCGGTGGACGGAGCGGCGGGGCGGGGCGGTCAGCGGAGTCACCTAGTGCAG,16700 fluorescence intensity (a.u.)
3,GTCATATGGCACCATGCTTGCTCTCCACTCTTCAATCAGTCGGAGTCACCTAGTGCAG,9490 fluorescence intensity (a.u.)
4,TAAACTCGTCTTATCCGCATGATTGTTGACTATAGTATGTCGGAGTCACCTAGTGCAG,9300 fluorescence intensity (a.u.)
5,AGATTATTTTGCTCGATTTTGAATTTTTCATGCATCCGTCCGGAGTCACCTAGTGCAG,9150 fluorescence intensity (a.u.)
6,CGGCCGTCCGCCATCTGCAAAAGGTGTTTTTTCACATGCCCGGAGTCACCTAGTGCAG,8560 fluorescence intensity (a.u.)
7,CGCCGCCTCCGCTCCACTCTCCTCGCCGTCGCCGGTCCTCCGGAGTCACCTAGTGCAG,11500 fluorescence intensity (a.u.)
8,TGCGAGTTCGTCGCCGCCTCCGCCGATCTCCATCAGGCGACGGAGTCACCTAGTGCAG,9610 fluorescence intensity (a.u.)
9,GTATGGTTGGTTGGTTGGTTTGTTGGGTTTCTCCCCGGCCCGGAGTCACCTAGTGCAG,33300 fluorescence intensity (a.u.)
10,CCTCATTAGCTAGCTTTTTAGGGTGGGGAAGGCCCTTTACCGGAGTCACCTAGTGCAG,12700 fluorescence intensity (a.u.)
11,GCTGACTTCATCTTCATTTTAATATATCTCAAACACCACGCGGAGTCACCTAGTGCAG,10200 fluorescence intensity (a.u.)
12,TTTTATGTTTGTTGGTTGTTGAGTTTATGTGATTATATTTCGGAGTCACCTAGTGCAG,9050 fluorescence intensity (a.u.)
13,ATGGTCAAACATGTGAGAAAAAGTCAACGGCGTCATCTATCGGAGTCACCTAGTGCAG,19600 fluorescence intensity (a.u.)
14,TCCCACTCAGCTGTCCGTCCGCCAATCACTGTACTTCTATCGGAGTCACCTAGTGCAG,22000 fluorescence intensity (a.u.)
15,TGATACCGTTGACTTTTCACATAACTTGGTCGTTCGTTTTCGGAGTCACCTAGTGCAG,34100 fluorescence intensity (a.u.)
16,TTTCTTTCCTGTTTTAGGAGGGTTTTCCACGTTAAATCTTCGGAGTCACCTAGTGCAG,8290 fluorescence intensity (a.u.)
17,GTAGTTTTTTTCCTAGTTTCAGTTTTTGTTTTGCTTTTTTCGGAGTCACCTAGTGCAG,11200 fluorescence intensity (a.u.)
18,CCCCTGTTTCTCGGTTCTTTCGCTCGCCTTCTAGGCCCAACGGAGTCACCTAGTGCAG,11400 fluorescence intensity (a.u.)
19,GAGACACCGACGCGTCACACCACCACGTCCGTTTCCGTACCGGAGTCACCTAGTGCAG,8300 fluorescence intensity (a.u.)
20,CGTCGCCGCCGCCGGCGTCTTCTCCACCTCCTCCGCGCCGCGGAGTCACCTAGTGCAG,8030 fluorescence intensity (a.u.)
21,AAAAGGCGTTTGCTTGTTTTTGCTGTGGGTTAATTCGCCTCGGAGTCACCTAGTGCAG,8090 fluorescence intensity (a.u.)
22,GTGTGTGCTGTGGTGGAGAGGAGAAAGGGAGGAAGAAGAGCGGAGTCACCTAGTGCAG,8140 fluorescence intensity (a.u.)
